Data on 12 molecules can be found in PubChem BioAssay (NCATS).

Results filed as inconclusive are left out. Active and inactive are the calls of the source. Unless noted, calls come from the whole dose curve; as a rule, active = well fitted curve in the direction sought with a large enough effect; inconclusive = small, poorly fitted or top-dose-only effect, or another doubt; inactive = no such curve, though single readings can be large; an effect the other way counts as inactive or inconclusive.

Experiment [1] is described as follows: High-throughput drug toxicity screening in the BPDCN cell line Gen2.2 (AID 1224824; call rule not given here;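 note: cells exposed to compounds for 48 h before reading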). Conditions: Gen2.2 BPDCN cells; at 45.8 µM (top of the series) unless noted. In short, it runs like this:
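CellTiter-Glo luminescence read after 48 h compound exposure at 37 C defines viability; percent activity set with DMSO as 100% and bortezomib (9.2 uM final) as 0%. 500 exponentially growing cells per well, RPMI plus 10% FBS.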

Experiment [2] in a line: High-throughput drug toxicity screening in the BPDCN cell line Cal-1 (AID 1224825; call rule not given here). Conditions: Cal-1 BPDCN cell viability, qHTS; at 45.8 µM (top of the series) unless noted. Summed up: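 Exponentially growing Cal-1 cells, 500 per well in phenol red-free RPMI with 10% FBS, were exposed to compounds for 48 h at 37 °C, 5% CO2. Viability was read by CellTiter-Glo luminescence and normalised to DMSO (100%) and 9.2 uM bortezomib (0%).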
(In general: In qHTS, concentration-response curves come from the screen itself.)

Experiment [3] is described as follows: qHTS assay for measurement of the activity of small molecule inhibitors on Zika virus induced Caspase-3 activity in human iPSC derived neural progenitor cells (hNPCs) (AID 1224857). Note: % of control where 0% means no effect; nearly all actives have a fitted effect of over 65% in size. Summed up: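 hNPCs seeded 350 cells/well, cultured 16–20 h; compounds added 1 h before ZIKV (2 FFU/cell), 37 C 6 h. Caspase-Glo 3/7 luminescence after 30 min RT; % inhibition from induction scaled to uninfected (0%) and infected (100%) wells.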

Experiment [4] in a line: qHTS assay for measurement of the activity of small molecule inhibitors on Zika virus induced Caspase-3 activity in human astrocytoma cells (AID 1224859).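 Note: plate controls were ZIKV-infected untreated cells for no effect and uninfected cells for full effect.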 Summed up: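 Luminescence read-out (Caspase-Glo 3/7, 30 min RT) of caspase activity in SNB-19 cells infected 6 h with ZIKV, 2 FFU/cell, after 1 h compound pretreatment; % inhibition from induction normalised to uninfected (0%) and infected (100%) wells.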

Experiment [5] can be described thus: qHTS Screen of the MIPE 4.0 Collection Against Ewings Sarcoma (RDES) (AID 1259252). Note: nearly all actives have a fitted effect of over 35% in size. Note: potency is the fitted concentration of half-maximal effect. In short, it runs like this: (§1)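 Here, cells in 5% FBS RPMI were exposed for two days (48 h) to compound dilutions added four hours after plating. ATP-based CellTiter-Glo luminescence measured viability, normalized to vehicle and no-cell blanks.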
Experiment [6] in a line: qHTS Screen of the MIPE 4.0 Collection Against Ewings Sarcoma (EW8) (AID 1259255).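 For viability: 100% = DMSO-treated cells and 0% = medium-only wells without cells.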 Note: nearly all actives have a fitted effect of over 35% in size. Note: potency is the fitted concentration of half-maximal effect. In short, it runs like this:
as §1

The nature of experiment [7]: qHTS Screen of the MIPE 4.0 Collection Against Ewings Sarcoma (TC32) (AID 1259256). Note: nearly all actives have a fitted effect of over 45% in size. Note: potency is the fitted concentration of half-maximal effect. Summed up:
as §1

Experiment [8] can be described thus: P-glycoprotein substrates identified in KB-8-5-11 adenocarcinoma cell line, qHTS therapeutic library screen (AID 1346987). Note: nearly all actives have a fitted effect of over 65% in size. Note: potency is the fitted concentration of half-maximal effect. In short, it runs like this:
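P-gp-mediated resistance screen: KB-8-5-11 cells treated 72 h with compounds in dose-response. CellTiter-Glo viability.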

Experiment [9] in a line: qHTS Screen of the MIPE 4.0 Collection Against Ewings Sarcoma (TC71) (AID 1259253). Note: nearly all actives have a fitted effect of over 40% in size. Note: potency is the fitted concentration of half-maximal effect. In short, it runs like this:
as §1

Experiment [10] in a line: P-glycoprotein substrates identified in KB-3-1 adenocarcinoma cell line, qHTS therapeutic library screen (AID 1346986). Note: nearly all actives have a fitted effect of over 60% in size. Summed up:
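KB-3-1 parental cells and P-gp-overexpressing KB-8-5-11 (colchicine omitted during assay) plated at 500 cells/well, dosed in dose-response, incubated 72 h at 37 degree C. CellTiter-Glo luminescence read; KB-8-5-11 also tested with tariquidar.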

With `CCN(CC)CCNC(=O)c1c(C)[nH]c(C=C2C(=O)Nc3ccc(F)cc32)c1C`, the cell viability, % of control (lower = more cytotoxic) in experiment [1] is 7.6% [at 92.2 µM]. Moreover, the viability (% of control) in [2] was 4.58% [at 92.2 µM]. Besides, the Potency result in [3] and in experiment [4] was “inactive” in each case. The Potency in [5] was 9.59 µM (active); in experiment [6], 4.29 µM (active); in experiment [7], 10.8 µM (active); in experiment [8], 1.21 µM (active).
As for `CCCCC(=O)O[C@]1(C(=O)CO)[C@@H](C)C[C@H]2[C@@H]3CCC4=CC(=O)C=C[C@]4(C)[C@@]3(F)[C@@H](O)C[C@@]21C`, the cell viability, % of control (lower = more cytotoxic) in experiment [1] came out at 44%. In addition, the viability (% of control) in [2] was found to be 51.8%. Besides, the Potency result in [3], in experiment [4], in experiment [5], in experiment [9], in experiment [6] and in experiment [10] was “inactive” throughout. Further, in experiment [8], the Potency result is “inactive”.
On to `CCN(CC)Cc1ccc2cc(COC(=O)Nc3ccc(C(=O)NO)cc3)ccc2c1`, for which, in experiment [1], the cell viability, % of control (lower = more cytotoxic) came to 8.65%. The viability (% of control) in [2] turned out to be 4.07%. Besides, the Potency result in experiment [3] and in experiment [4] was “inactive” throughout. For the same molecule, the Potency in experiment [5] is 0.743 µM (active); in experiment [9] it was 0.662 µM (active); in experiment [6] it was 0.526 µM (active); in experiment [7] it was 0.662 µM (active); in experiment [8], 7.43 µM (active).
In the case of `COC(=O)C1C2CC3c4[nH]c5cc(OC)ccc5c4CCN3CC2CC(OC(=O)c2cc(OC)c(OC)c(OC)c2)C1OC` (stereo not given), the cell viability, % of control (lower = more cytotoxic) in experiment [1] worked out at 120%. Moreover, the viability (% of control) in experiment [2] is 78.7%. Further, the Potency result in experiment [3], in [4] and in [8] was “inactive” in each case. The Potency in experiment [5] was 2.64 µM (active); in experiment [9], 2.64 µM (active); in experiment [6], 2.96 µM (active).
For the molecule `CC(C=CC1=C(C)CCCC1(C)C)=CC=CC(C)=CC(=O)Nc1ccc(O)cc1`, in experiment [1], the cell viability, % of control (lower = more cytotoxic) is 5.64% [at 92.2 µM]. Further, the viability (% of control) in [2] was found to be 4.87% [at 92.2 µM]. Besides, the Potency entry in experiment [3] and in [4] was “inactive” each time. Besides, the Potency is 2.41 µM (active) in experiment [5], 4.29 µM (active) in experiment [6], 12.1 µM (active) in [7] and 24.1 µM (active) in [8].
Regarding `C=CCNC1=C2C[C@@H](C)C[C@H](OC)[C@@H](O)[C@@H](C)C=C(C)[C@H](OC(N)=O)[C@@H](OC)C=CC=C(C)C(=O)NC(=CC1=O)C2=O`, the cell viability, % of control (lower = more cytotoxic) in [1] came to 6.66%. The viability (% of control) in experiment [2] was 5.31%. For the same molecule, the Potency entry in [3] is “inactive”. In addition, the Potency in experiment [5] is 6.62 µM (active); in experiment [9], 3.72 µM (active); in experiment [6], 10.5 µM (active); in [7], 0.372 µM (active); in experiment [8], 3.72 µM (active).
As for `CC(=O)O[C@H]1C[C@@H]2CC[C@H]3[C@H]4C[C@H]([N+]5(C)CCCCC5)[C@@H](OC(C)=O)[C@@]4(C)CC[C@@H]3[C@@]2(C)C[C@H]1N1CCCCC1`, in [1], the cell viability, % of control (lower = more cytotoxic) was 216%. Also, in [2], the viability (% of control) was found to be 123%. For the same molecule, the Potency result in experiment [3], in [4] and in experiment [8] was “inactive” in each case. The Potency in [5] is 7.43 µM (active); in [6], 8.33 µM (active); in experiment [7] it was 7.43 µM (active).
On to `CN(C)CCN1C(=O)c2cccc3cc(N)cc(c23)C1=O`, for which the cell viability, % of control (lower = more cytotoxic) in [1] is 5.29%. The viability (% of control) in experiment [2] amounted to 4.08%. Besides, the Potency result in experiment [3] was “inactive”. Further, the Potency in experiment [5] is 16.6 µM (active); in [9], 14.8 µM (active); in experiment [6] it was 1.66 µM (active); in experiment [8], 14.8 µM (active).
Turning to `C[C@H](NCc1ccc(OCc2cccc(F)c2)cc1)C(N)=O`, the cell viability, % of control (lower = more cytotoxic) in experiment [1] came out at 13.6%. Moreover, in [2], the viability (% of control) worked out at 4.81%. Also, the Potency entry in experiment [3] was “inactive”. Also, the Potency in experiment [5] is 14.8 µM (active); in experiment [9], 14.8 µM (active); in [6] it was 8.33 µM (active); in experiment [7], 14.8 µM (active).
`CN1CCc2c(c3ccccc3n2Cc2ccc(C(=O)NO)cc2)C1`: in experiment [1], the cell viability, % of control (lower = more cytotoxic) was found to be 4.7%. Also, in experiment [2], the viability (% of control) is 4.77%. The Potency entry in experiment [3] is “inactive”. For the same molecule, the Potency in [5] was 13.2 µM (active); in [9], 16.6 µM (active); in [6] it was 13.2 µM (active); in experiment [7] it was 18.7 µM (active).
Regarding `CCC(C=C[C@@H]1OC(=O)C=C[C@H]1C)=C[C@H](C)CC=CC(C)=C[C@@H](C)C(=O)[C@@H](C)[C@H](O)[C@@H](C)CC(C)=CC(=O)O`, in experiment [1], the cell viability, % of control (lower = more cytotoxic) was 5.63% [at 1.72 µM]. In addition, in experiment [2], the viability (% of control) was determined as 5.92% [at 1.72 µM]. In addition, the activity change, negative = inhibition in [3] was 14.9% [at 1.73 µM] (inactive). Also, the Potency in experiment [5] was 0.022 µM (active); in experiment [9], 0.022 µM (active); in experiment [6] it was 0.0156 µM (active); in [7], 0.0139 µM (active); in [8], 0.196 µM (active).
In the case of `CCOC(=O)C=C[C@H](C[C@@H]1CCNC1=O)NC(=O)[C@@H](CC(=O)[C@@H](NC(=O)c1cc(C)on1)C(C)C)Cc1ccc(F)cc1`, the cell viability, % of control (lower = more cytotoxic) in experiment [1] worked out at 74.1%. Besides, in experiment [2], the viability (% of control) worked out at 107%. Moreover, the Potency entry in [3], in [4], in experiment [5], in [6], in experiment [7] and in experiment [8] was “inactive” in each case.
